Most compounds without a hit are left out; they make up all but 2.7% or so of the library.
EWS-Fli block = inhibitors of EWS/Fli oncoprotein transcriptional activity; inhibition, % at 12.6 µM; 350,000 tested, 0.67% active; AID 651661; A673 NR0B1-luciferase reporter, viability-normalised;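 active = mean inhibition of at least 50% after viability correction, with every replicate also passing that limit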;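 also: firefly luciferase signal divided by Alamar Blue viability fluorescence both relative to DMSO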
Env fusion inh = HIV envelope-mediated fusion inhibition; 360,000 tested, 1.1% active; HeLa-JRFL Env/CEM21 cell fusion, luciferase; AID 651610; inhibition, % at 12.3 µM;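 active = mean replicate inhibition score of at least 50 and every replicate individually at or above 50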
PGC1a acetyl inh = PGC1a acetylation modulation, inhibitor mode. U2OS PGC1a acetylation, AlphaScreen anti-acetyl-lysine; with virally co-expressed GCN5 acetyltransferase. inhibition, % at 15.6 µM. 350,000 tested, 0.17% active;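 active = every replicate shows inhibition of at least 40%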
CFTR F508del cor = correctors of CFTR F508del function in bronchial epithelial cells | CFBE cells, YFP halide quenching; stimulated with forskolin plus potentiator P3; % fluorescence drop versus neutral controls | activity (quench increase), % at 7.58 µM | 350,000 tested, 0.36% active | AID 720511;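 active = mean added fluorescence quench of at least 8% versus neutral control, with both replicates also reaching 8%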;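 also: cells transiently co-express mutant CFTR-F508del with the halide-sensitive YFP; corrector assay measuring rescue of mutant channel to the surface after 24 h compound exposure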
GSIS activator = GLuc luminescence reporter in INS-1E cells, primary screen for activators of glucose-dependent secretion of insulin. activation, % at 16.6 µM. INS-1E GLuc reporter insulin secretion, 2-3 h. AID 743287. 370,000 tested, 0.61% active;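 active = lowest replicate activation of at least 40%, so every replicate reaches that level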
PAX8 inh HTS = inhibitors of PAX8 transcriptional activity in RMG-I cells | 360,000 tested, 1.2% active | RMG-I TPO-luciferase reporter, SteadyGlo, 24 h | AID 652154 | inhibition, % at 12.6 µM;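 active = mean replicate inhibition at least 60% with every replicate also reaching 60%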;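 also: luciferase light reporting Pax8 driven TPO promoter activity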
A number is an active result; [ ] = dose if it differs, or a comment.

What do the screens show for `O=C(O)C[C@@H]1C[C@H]2c3cc(NC(=O)C4CCOCC4)ccc3O[C@H]2[C@@H](CO)O1`?
PGC1a acetyl inh: inactive; CFTR F508del cor: inactive; GSIS activator: inactive; PAX8 inh HTS: inactive

How did C[C@H](c1ccccc1)N1C[C@@H](COCc2ccccc2)Oc2cccc(N3CCCCC3)c2S1(=O)=O do in these assays?
EWS-Fli block: inactive; Env fusion inh: 59; CFTR F508del cor: inactive; GSIS activator: inactive; PAX8 inh HTS: inactive

Results for CCN1C(=C(C#N)C#N)C=Cc2cc(C)ccc21 ?
EWS-Fli block: inactive; Env fusion inh: inactive; PGC1a acetyl inh: inactive; CFTR F508del cor: inactive; GSIS activator: inactive; PAX8 inh HTS: inactive

What do the screens show for `Cc1noc(C)c1S(=O)(=O)N(C)C[C@@H]1Oc2ccc(NC(=O)Nc3ccccc3)cc2CC(=O)N([C@@H](C)CO)C[C@@H]1C`?
EWS-Fli block: inactive; Env fusion inh: 85[16.7 µM]; PGC1a acetyl inh: inactive; CFTR F508del cor: inactive; GSIS activator: inactive; PAX8 inh HTS: inactive

How did C[C@@H]1CN(C)C(=O)c2cc(N)ccc2O[C@@H]1CN(C)C(=O)OC(C)(C)C do in these assays?
GSIS activator: inactive

What do the screens show for `CCn1c(=O)n(CC(=O)NCc2ccco2)c(=O)c2ccccc21`?
PGC1a acetyl inh: inactive

How did S=c1nc[nH]c2c1[nH]c1ccc(Cl)cc12 do in these assays?
EWS-Fli block: inactive; Env fusion inh: 69; PGC1a acetyl inh: inactive; CFTR F508del cor: inactive; PAX8 inh HTS: inactive

What do the screens show for `O=C(Cn1c(=O)n(Cc2ccco2)c(=O)c2ccccc21)Nc1cccc(Cl)c1`?
EWS-Fli block: inactive; Env fusion inh: 95; PGC1a acetyl inh: inactive; CFTR F508del cor: inactive; GSIS activator: inactive; PAX8 inh HTS: inactive

How did Cc1ccc(S(=O)(=O)Nc2ccc3c(c2)C(=O)N([C@H](C)CO)C[C@@H](C)[C@H](CN(C)Cc2ccc(C(F)(F)F)cc2)OCCCC[C@H](C)O3)cc1 do in these assays?
EWS-Fli block: 66; Env fusion inh: inactive; PGC1a acetyl inh: inactive; CFTR F508del cor: inactive; GSIS activator: inactive; PAX8 inh HTS: 116

What do the screens show for `CC(OC(=O)CCN1C(=O)C2CC=CCC2C1=O)C(=O)Nc1cccc(Cl)c1` (stereo unspecified)?
EWS-Fli block: inactive; Env fusion inh: inactive; CFTR F508del cor: inactive; GSIS activator: 63; PAX8 inh HTS: inactive

How did O=C(Nc1ccc(Cl)c(Cl)c1)N[C@@H]1CC[C@H](CCn2cc(C3CCCCC3)nn2)O[C@H]1CO do in these assays?
EWS-Fli block: inactive; Env fusion inh: inactive; PGC1a acetyl inh: inactive; CFTR F508del cor: inactive; GSIS activator: inactive; PAX8 inh HTS: 113.2

Results for C[C@H](CO)N1C[C@H](C)[C@H](CN(C)Cc2ccc(C(=O)Nc3ccccc3N)cc2)Oc2ccc(NC(=O)Nc3ccccc3)cc2C1=O ?
EWS-Fli block: inactive; Env fusion inh: inactive; PGC1a acetyl inh: inactive; CFTR F508del cor: inactive; GSIS activator: inactive; PAX8 inh HTS: inactive

How did CCOc1ncccc1C(=O)OCC(=O)c1ccc(Br)s1 do in these assays?
EWS-Fli block: inactive; Env fusion inh: inactive; PGC1a acetyl inh: inactive; CFTR F508del cor: inactive; GSIS activator: inactive; PAX8 inh HTS: inactive

How did N#C[C@H]1[C@@H](c2ccc(C#CC3CCCCC3)cc2)[C@H](CO)N1C(=O)Nc1ccc(F)cc1 do in these assays?
EWS-Fli block: inactive; PGC1a acetyl inh: inactive; CFTR F508del cor: inactive; GSIS activator: inactive

Results for CCC(C(=O)c1ccccc1)N(C(=O)c1ccccc1Cl)N1C(=O)C2C3C=CC(C3)C2C1=O (stereo unspecified) ?
Env fusion inh: 109.2; PGC1a acetyl inh: inactive

What do the screens show for `COc1ccc2c3c([nH]c2c1)[C@@H](CO)N(C(=O)Nc1cccc(F)c1)CC31CCN(S(=O)(=O)c2cccc(C)c2)CC1`?
EWS-Fli block: inactive; PGC1a acetyl inh: inactive; CFTR F508del cor: inactive; GSIS activator: inactive; PAX8 inh HTS: 96

Results for Cc1ccc(-c2c[n+](CC(=O)N3c4ccccc4Sc4ccccc43)c3n2CCC3)cc1 ?
EWS-Fli block: inactive; Env fusion inh: inactive; GSIS activator: inactive; PAX8 inh HTS: 91

How did N#C[C@H]1[C@H](c2ccc(C#CC3CCCC3)cc2)[C@@H](CO)N1C(=O)Nc1ccc(F)cc1 do in these assays?
EWS-Fli block: inactive; Env fusion inh: 56[16.7 µM]; PGC1a acetyl inh: inactive; CFTR F508del cor: inactive; GSIS activator: inactive; PAX8 inh HTS: 88

How did O=C(c1ccccn1)N1C[C@@H]2[C@H](c3ccccc31)[C@@H](CO)N2C(=O)CC1CC1 do in these assays?
EWS-Fli block: inactive; PGC1a acetyl inh: inactive; CFTR F508del cor: inactive; GSIS activator: inactive; PAX8 inh HTS: inactive

How did CCOc1ccc2c(c1)sc(N)[n+]2Cc1cc(C)cc2cccnc12 do in these assays?
EWS-Fli block: inactive; Env fusion inh: inactive; PGC1a acetyl inh: inactive; CFTR F508del cor: inconclusive; GSIS activator: inactive; PAX8 inh HTS: inactive

Results for CO[C@H]1CN(C)C(=O)c2ccc(NC(=O)Cc3ccccc3)cc2OC[C@H](C)N(CC2CC2)C[C@@H]1C ?
EWS-Fli block: inactive; PGC1a acetyl inh: inactive; CFTR F508del cor: inactive; GSIS activator: inactive

How did O=c1cnnc(N/N=C/c2ccc3c(c2)OCO3)[nH]1 do in these assays?
EWS-Fli block: inactive; Env fusion inh: 55; PGC1a acetyl inh: inactive; CFTR F508del cor: inactive; GSIS activator: inactive; PAX8 inh HTS: inactive

How did O=C(NCCC1CCCCN1S(=O)(=O)c1ccc(Cl)cc1)C(=O)NCc1ccncc1 (stereo unspecified) do in these assays?
EWS-Fli block: inactive; PGC1a acetyl inh: inactive; CFTR F508del cor: inactive; GSIS activator: inactive; PAX8 inh HTS: 97

What do the screens show for `CCN(C[C@H]1[C@H](c2ccccc2)[C@@H](CO)N1C(C)=O)C(=O)c1ccccn1`?
EWS-Fli block: inactive; PGC1a acetyl inh: inactive; CFTR F508del cor: inactive; GSIS activator: inactive; PAX8 inh HTS: inactive

Results for C[C@@H]1CCCCO[C@H](CN(C)C(=O)Nc2ccc(C(F)(F)F)cc2)[C@@H](C)CN([C@H](C)CO)C(=O)c2cc(NS(=O)(=O)c3ccc(Cl)cc3)ccc2O1 ?
EWS-Fli block: inactive; Env fusion inh: inactive; PGC1a acetyl inh: inactive; CFTR F508del cor: inactive; GSIS activator: inactive; PAX8 inh HTS: inactive

What do the screens show for `Nc1ncnc2c(C3OC(CO)C(O)C3O)scc12` (stereo unspecified)?
EWS-Fli block: inactive; Env fusion inh: 108.9; PGC1a acetyl inh: inactive; CFTR F508del cor: inactive; GSIS activator: inactive; PAX8 inh HTS: 113.8

How did O=C(c1ccc(Cl)c(S(=O)(=O)N2CCCCCC2)c1)N1CCN(c2ccccn2)CC1 do in these assays?
Env fusion inh: 63.2; PGC1a acetyl inh: inactive; GSIS activator: inactive

What do the screens show for `COc1ccc2c3c([nH]c2c1)[C@@H](CO)N(Cc1cccc(F)c1)CC31CCN(C(C)=O)CC1`?
EWS-Fli block: inactive; PGC1a acetyl inh: inactive; CFTR F508del cor: inactive; GSIS activator: inactive; PAX8 inh HTS: inactive

Results for C=CCn1c(C)cc(C(=O)CN2C(=O)c3ccccc3S2(=O)=O)c1C ?
PGC1a acetyl inh: inactive

Results for C=CCc1ccccc1Oc1cc(F)nc(N)n1 ?
EWS-Fli block: inactive; Env fusion inh: inactive; PGC1a acetyl inh: inactive; CFTR F508del cor: inactive; GSIS activator: inactive; PAX8 inh HTS: inactive

How did COc1ccc(OC2C(=O)N(Cc3ccc4c(c3)OCO4)C2c2cccs2)cc1 (stereo unspecified) do in these assays?
Env fusion inh: 68; PGC1a acetyl inh: inactive; GSIS activator: inactive

What do the screens show for `Cc1noc(C)c1S(=O)(=O)Nc1ccc2c(c1)C(=O)N([C@@H](C)CO)C[C@@H](C)[C@@H](CN(C)Cc1ccc(-c3ccccc3)cc1)O2`?
EWS-Fli block: inactive; Env fusion inh: inactive; PGC1a acetyl inh: inactive; CFTR F508del cor: inactive; GSIS activator: inactive

What do the screens show for `CCNC(=O)C[C@H]1CC[C@@H]2[C@H](COc3ccc(NC(=O)Nc4cccc(OC)c4)cc3C(=O)N2C)O1`?
EWS-Fli block: inactive; Env fusion inh: inactive; PGC1a acetyl inh: inactive; CFTR F508del cor: inactive; GSIS activator: inactive; PAX8 inh HTS: inactive

Results for C/C=C/c1ccc2c(c1)O[C@H](CN(C)C(=O)NCCC)[C@@H](C)CN([C@H](C)CO)S2(=O)=O ?
EWS-Fli block: inactive; Env fusion inh: inactive; PGC1a acetyl inh: inactive; CFTR F508del cor: inactive; GSIS activator: inactive; PAX8 inh HTS: inactive

What do the screens show for `O=C(C[C@H]1C[C@H]2c3cc(NS(=O)(=O)c4ccc(F)cc4)ccc3O[C@H]2[C@@H](CO)O1)NC1CCCCC1`?
EWS-Fli block: inactive; Env fusion inh: inactive; PGC1a acetyl inh: inactive; CFTR F508del cor: inactive; GSIS activator: inactive; PAX8 inh HTS: inactive

High-throughput results (PubChem)
